Results filed as inconclusive are left out. Activity calls are given as the source filed them. Calls follow the shape of the dose curve; as a rule, active = well fitted cell-killing curve with a large enough effect; inconclusive = small, poorly fitted or top-dose-only effect, or effect the other way; inactive = no such curve, though single readings can be large or run the other way.
These compounds were tested on JEG-3 (assay: Confirmatory qHTS for gynecologic anti-cancer compounds from libraries of approved drugs and bioactive compounds). Details: gynecologic cancer cell panel viability, ATPlite luminescence, 48 h; series mostly up to 57.6 µM.
Outline: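 ATP-based luminescent viability (ATPlite) after 48 h drug treatment at 37 °C, 5% CO2, across 57.5 uM–0.977 nM in 1:3 steps. Cells seeded at 1,000 per well 16 h beforehand; IC50 values computed, HEK 293T as selectivity control.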
Also: nearly all actives have a fitted effect of over 55% in size.
Potency is read from the fitted curve at half-maximal effect.

| SMILES | Potency |
| --- | --- |
| CC1=C(CO)C(=O)O[C@@H]([C@@H](C)[C@H]2CC[C@H]3[C@@H]4C[C@H]5O[C@]56[C@@H](O)C=CC(=O)[C@]6(C)[C@H]4CC[C@]23C)C1 | 5300 nM (active) |
| Cc1nc(Nc2n[nH]c3c2CN(C(=O)NC(CN(C)C)c2ccccc2)C3(C)C)c2sccc2n1 (configuration not stated) | 544 nM (active) |
| CC(C)C[C@H](NC(=O)[C@@H](NC(=O)c1cccc(-c2ccccc2)n1)[C@@H](C)O)B(O)O | 1530 nM (active) |
| C=CC(=O)Nc1cccc(Oc2nc(Nc3ccc(N4CCN(C)CC4)cc3)ncc2Cl)c1 | 24300 nM (active) |
| CN(C)CC/C=C1\c2ccccc2COc2ccccc21 | inactive |
| FC(F)(F)c1ccc(/C=C/c2nc(COc3ccc(CCCCn4ccnn4)cc3)co2)cc1 | 17.2 nM (active) |
| COc1cccc2c1C(=O)c1c(O)c3c(c(O)c1C2=O)C[C@@](O)(C(=O)CO)C[C@@H]3O[C@H]1C[C@H](N)[C@H](O)[C@H](C)O1 | 1090 nM (active) |
| CN(NC(=O)CC(=O)NN(C)C(=S)c1ccccc1)C(=S)c1ccccc1 | 109 nM (active) |
| COc1ccc(-c2cc3nccn3c(Nc3ncccc3C(N)=O)n2)cc1OC | 12200 nM (active) |
| COc1cc2nccc(Oc3ccc(NC(=O)C4(C(=O)Nc5ccc(F)cc5)CC4)cc3)c2cc1OC | 10900 nM (active) |
| Cc1cc(Nc2nc(N[C@@H](C)c3ncc(F)cn3)ncc2Cl)n[nH]1 | inactive |
| NC(=O)c1cccc2cn(-c3ccc([C@@H]4CCCNC4)cc3)nc12 | inactive |
| COc1cc2c(NC3CCN(C(C)C)CC3)nc(C3CCCCC3)nc2cc1OCCCN1CCCC1 | 10900 nM (active) |
| CCn1cc(-c2ccnc3[nH]c(-c4cccc(CN(C)C)c4)cc23)c(-c2ccc(NC(=O)N(C)C)cc2)n1 | 13300 nM (active) |
| CN1CCN(CCOc2cc(OC3CCOCC3)c3c(Nc4c(Cl)ccc5c4OCO5)ncnc3c2)CC1 | inactive |
| COc1ccc(-c2nc3ccc(C4=NNC(=O)CC4C)cc3[nH]2)cc1 (configuration not stated) | 21700 nM (active) |

| SMILES | Potency |
| --- | --- |
| O=C1c2c(O)ccc(O)c2C(=O)c2c(NCCNCCO)ccc(NCCNCCO)c21 | 2430 nM (active) |
| CNC(=O)c1ccccc1Sc1ccc2c(/C=C/c3ccccn3)n[nH]c2c1 | 13700 nM (active) |
| CCc1nc(C(N)=O)c(Nc2ccc(N3CCC(N4CCN(C)CC4)CC3)c(OC)c2)nc1NC1CCOCC1 | inactive |
| CCCC(Nc1nc(-c2ccc(NC(=O)NCC)c(OC)c2)ncc1C)c1cccnc1 (configuration not stated) | 153 nM (active) |
| COc1ccc2c(c1)c(CC(=O)O)c(C)n2C(=O)c1ccc(Cl)cc1 | inactive |
| Cc1ccc(C(=O)N(CCCN)C(c2oc3cc(Cl)ccc3c(=O)c2Cc2ccccc2)C(C)C)cc1 (configuration not stated) | 109 nM (active) |
| CC(Oc1cc(-n2cnc3ccc(CN4CCN(C)CC4)cc32)sc1C(N)=O)c1ccccc1C(F)(F)F (configuration not stated) | 1930 nM (active) |
| COc1cc2c(Nc3ccc(NC(=O)c4ccccc4)cc3)ncnc2cc1OCCCN1CCOCC1 | 27300 nM (active) |
| CC(C)c1nn(-c2c(Cl)cccc2Cl)c2nc(Cc3ccc(OCCO)cc3)[nH]c(=O)c12 | 68.5 nM (active) |
| C#C[C@]1(O)CC[C@H]2[C@@H]3CCC4=CC(=O)CC[C@@H]4[C@H]3CC[C@@]21CC | inactive |
| Cn1cnc2c(F)c(Nc3ccc(Br)cc3Cl)c(C(=O)NOCCO)cc21 | inactive |
| CC[C@]1(O)C[C@H]2CN(CCc3c([nH]c4ccccc34)[C@@](C(=O)OC)(c3cc4c(cc3OC)N(C=O)[C@H]3[C@@](O)(C(=O)OC)[C@H](OC(C)=O)[C@]5(CC)C=CCN6CC[C@]43[C@@H]65)C2)C1 | 193 nM (active) |
| CN(C)C/C=C/C(=O)Nc1cc2c(Nc3ccc(F)c(Cl)c3)ncnc2cc1OC1CCOC1 (configuration not stated) | 19300 nM (active) |
| CC(C)(C)C(=O)OCOP(=O)(COCCn1cnc2c(N)ncnc21)OCOC(=O)C(C)(C)C | 2430 nM (active) |
| CC(=O)Nc1cccc(-n2c(=O)n(C3CC3)c(=O)c3c(Nc4ccc(I)cc4F)n(C)c(=O)c(C)c32)c1 | inactive |
| CC(=O)c1cnc2ccc(-c3cc(Cl)c(O)c(Cl)c3)nc2c1NC1CCC(CN(C)C)CC1 (configuration not stated) | 627 nM (active) |
